From PubChem BioAssay (EPA / NIEHS) come the findings set out here.

Records with an inconclusive call do not appear. Calls of active or inactive are those of the source. The calls were made as follows, unless noted: active = hit-call score of the fitted dose curve at least 0.9, where 1 is the maximum; inconclusive = response in the unintended direction; inactive = score below 0.9.

A short description of experiment [1]: ATG_XTT_Cytotoxicity: Cytotoxicity Assessment in the Attagene TRANS-FACTORIAL HepG2 Assay (AID 2283584). The gist of the method:
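24 h chemical exposure of reporter-transfected HepG2; XTT signal loss vs DMSO indicates cytotoxicity.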

Read-out in experiment [2]: Thyroid Hormone Responsive (THRSP), THRSP (gene 7069)
Briefly: LTEA_HepaRG_THRSP: Life Technologies and Expression Analysis (LTEA) Assay for Thyroid Hormone Responsive (THRSP) using HepaRG (AID 2283536; active = hit-call score of the fitted dose curve at least 0.9, where 1 is the maximum; inactive = score below 0.9). The following applies: mRNA level, 48 h; actives raise or lower the signal. The gist of the method: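 Differentiated HepaRG cells treated 48 h in serum-free induction medium with 8 half-log concentrations up to 100 uM (0.5% DMSO), duplicates. THRSP mRNA by TaqMan qRT-PCR normalised to ACTB, GAPDH, POLR2A; bidirectional fit versus DMSO.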

Read-out in experiment [3]: Cellular tumor antigen p53 (Homo sapiens) (UniProt P04637)
Description: LTEA_HepaRG_TP53: Life Technologies and Expression Analysis (LTEA) Assay for Tumor Protein P53 (TP53) using HepaRG (AID 2283537; active = hit-call score of the fitted dose curve at least 0.9, where 1 is the maximum; inactive = score below 0.9). The following applies: mRNA level, 48 h; actives raise or lower the signal. In outline: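 HepaRG, 48 h exposure, top 100 uM, half-log 8-point, 0.5% DMSO vehicle, duplicates. Read: TP53 mRNA by TaqMan qRT-PCR, normalised to ACTB/GAPDH/POLR2A; bidirectional fit vs DMSO.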

Read-out in experiment [4]: UDP glucuronosyltransferase (UGT1A1), UGT1A1 (gene 54658)
Briefly: LTEA_HepaRG_UGT1A1: Life Technologies and Expression Analysis (LTEA) Assay for UDP glucuronosyltransferase (UGT1A1) using HepaRG (AID 2283538; active = hit-call score of the fitted dose curve at least 0.9, where 1 is the maximum; inactive = score below 0.9). The following applies: mRNA level, 48 h; actives raise or lower the signal. The gist of the method: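 Readout is UGT1A1 transcript level by qRT-PCR, normalized to three housekeeping genes, after 48 h chemical treatment of HepaRG cells. Concentrations ran from 100 uM down in half-log steps with 0.5% DMSO, and gain or loss relative to DMSO was fitted.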

Read-out in experiment [5]: UDP glucuronosyltransferase (UGT1A6), UGT1A6 (gene 54578)
Briefly: LTEA_HepaRG_UGT1A6: Life Technologies and Expression Analysis (LTEA) Assay for UDP glucuronosyltransferase (UGT1A6) using HepaRG (AID 2283539; active = hit-call score of the fitted dose curve at least 0.9, where 1 is the maximum; inactive = score below 0.9). The following applies: mRNA level, 48 h; actives raise or lower the signal. On the procedure:
LTEA_HepaRG is a cell based, multiplexed-readout assay that uses HepaRG, a human liver cell line, with measurements taken at 48 hours after chemical dosing on a 96-well plate.LTEA_HepaRG_UGT1A6 is one of 102 assay component(s) measured in the LTEA HepaRG cell culture assay. It is a marker of NR mediated metabolism.Data from the assay component LTEA_HepaRG_UGT1A6 was analyzed into 1 endpoint. This assay endpoint, LTEA_HepaRG_UGT1A6, was analyzed with bidirectional fitting relative to DMSO as the negative control and baseline of activity. Using a type of inducible reporter, measures of mRNA induction for gain or loss-of-signal activity can be used to understand regulation of transcription factor activity. To generalize the intended target to other relatable targets, this assay endpoint is annotated to the transferase intended target family, where the subfamily is glucuronosyltransferase.
A total of 1060 chemcials from the ToxCast library were tested in eight-point concentration-response experiments. Cell culture and cytotoxicity assays were conducted at Thermo Fisher Scientific's Custom Services facility (Madison, WI). A single lot of human HepaRG cells (Thermo Fisher Scientific, Frederick, MD) was used for the cell culture experiments. 96-well format collagen type I coated plates of human HepaRG cells were prepared using established methods. Briefly, cryopreserved HepaRG cells were thawed, plated at a density of approximately 100,000 cells/well in HepaRG Thaw, Plate, and General Purpose media (HPRG770, Thermo Fisher Scientific), and incubated for 48 hours. […] Fluidigm's 96.96 Dynamic ArrayTM (Fluidigm, Amsterdam, the Netherlands) technology was used for gene expression analyses by quantitative reverse transcription polymerase chain reaction (qRT-PCR, performed by Quintiles/Expression Analysis, Durham, NC)89. […]

Read-out in experiment [6]: X-box binding protein 1 (XBP1), XBP1 (gene 7494)
Briefly: LTEA_HepaRG_XBP1: Life Technologies and Expression Analysis (LTEA) Assay for X-box binding protein 1 (XBP1) using HepaRG (AID 2283540; active = hit-call score of the fitted dose curve at least 0.9, where 1 is the maximum; inactive = score below 0.9). Conditions: mRNA level, 48 h; actives raise or lower the signal. The gist of the method: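 Eight concentrations (half-log, highest 100 uM, 0.5% DMSO) tested in duplicate on HepaRG cells over 48 h in serum-free induction medium; qRT-PCR of XBP1 normalised to ACTB, GAPDH, POLR2A.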

Experiment [7] can be described thus: LTEA_HepaRG_LDH_cytotoxicity: Cytotoxicity Assessment in the Life Technologies and Expression Analysis (LTEA) Assay (AID 2283563). The gist of the method:
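Spent-medium LDH after 48 h chemical exposure of HepaRG cells in serum-free induction medium; eight concentrations, half-log dilutions from 100 uM, duplicate wells, fitted upward relative to 0.5% DMSO.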

Experiment [8] can be described thus: TOX21_p53_BLA_p2_viability: Viability Assessment in the Tox21 HCT-116 p53 Agonism Beta-lactamase Assay, Phase 2 (AID 2283591).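 Also: compound exposure lasted 16 h at 37 °C; actives lower the ATP signal meaning cytotoxicity.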 The gist of the method:
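HCT116 p53-bla cells, 4000/well, dosed after 5 h plating (217-fold dilution of DMSO stocks) and incubated 16 h at 37C. Viability taken as cellular ATP by CellTiter-Glo luminescence after 30 min RT; signal loss marks cytotoxicity.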

Experiment [9] deals with Cellular tumor antigen p53 (Homo sapiens) (UniProt P04637). Description: TOX21_p53_BLA_p2_ratio: Tox21 HCT-116 p53 Agonism Beta-lactamase Assay, Ratio, Phase 2 (AID 2283592). The gist of the method: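 Human colon HCT116 cells with an inducible p53 beta-lactamase reporter are exposed to test chemicals for 16 h at 37C. Reporter induction is read as the 460/530 nm emission ratio after CCF4-AM loading, normalized to DMSO.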
Cellular tumor antigen p53 (Homo sapiens), sequence (P04637 whole entry, looked up): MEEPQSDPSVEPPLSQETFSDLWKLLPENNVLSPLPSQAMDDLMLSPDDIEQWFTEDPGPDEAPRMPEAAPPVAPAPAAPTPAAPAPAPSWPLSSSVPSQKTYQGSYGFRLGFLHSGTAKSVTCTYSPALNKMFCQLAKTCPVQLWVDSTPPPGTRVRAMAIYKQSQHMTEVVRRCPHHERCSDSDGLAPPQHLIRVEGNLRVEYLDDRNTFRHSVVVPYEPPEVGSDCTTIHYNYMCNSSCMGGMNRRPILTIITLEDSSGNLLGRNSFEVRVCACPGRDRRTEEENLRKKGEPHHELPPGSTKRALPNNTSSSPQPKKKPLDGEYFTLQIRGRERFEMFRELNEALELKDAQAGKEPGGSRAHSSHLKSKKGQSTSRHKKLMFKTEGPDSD

Experiment [10] can be described thus: TOX21_p53_BLA_p3_viability: Viability Assessment in the Tox21 HCT-116 p53 Agonism Beta-lactamase Assay, Phase 3 (AID 2283593).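 Also: cells exposed to compound for 16 h before reading.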 The gist of the method:
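HCT116 cells, 4000/well, dosed 5 h after plating by pin transfer (217-fold dilution from DMSO stock) and incubated 16 h at 37C, 5% CO2. Viability read as ATP luminescence with CellTiter-Glo after 30 min at room temperature.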

On to `CCCCCC1=CCCC1=O`, for which the molecule was called inactive in [1].
Turning to `O=C(O)CCC(=O)O`, the molecule was classed as inactive in experiment [1].
Same read-out and setting: in the case of `CCC(C)C(=O)OC` (stereo not drawn) it was “inactive”; in that of `CCCCCCCO`, “inactive”; in that of `CC(C)c1ccc2ncccc2c1`, “inactive”.
The same measure, in the same setting: to `CCOC(=O)C1=NN(c2ccc(Cl)cc2Cl)C(C)(C(=O)OCC)C1` (stereo not drawn) belongs “inactive”; to `CCC(=O)C1CC(C(C)C)CC=C1C` (stereo not drawn), “inactive”; to `Cc1c(O)cccc1O`, “inactive”.
Same read-out and setting: in the case of `CC=C(C)C(C)=O` it was “inactive”.
`CCNc1nc(NC(C)(C)C)nc(OC)n1`: the call in experiment [1] was inactive.
As to `C1CNCCN1`, the outcome in experiment [2], in [3], in [4], in [5], in [6] and in experiment [7] was inactive. The molecule was classed as inactive in experiment [1], in [8], in experiment [9] and in [10].
`C=CCCCCCCCCC=O`: the molecule was called inactive in [1].
Still for that read-out and setting: in the case of `CC(C)C(=O)OCCc1ccccc1` it was “inactive”; in that of `CCCCCCCCC(CO)CCCCCC` (stereo not drawn), “inactive”.
The same measure, in the same setting: to `CC(C)(CO)C(O)C(=O)NCCCO` (stereo not drawn) belongs “inactive”.
Turning to `Nc1nc(N)nc(-c2ccccc2)n1`, the molecule was called inactive in [1].
Still for that read-out and setting: in the case of `CC1(C)C(=O)N(CO)C(=O)N1CO` it was “inactive”.
With `Cc1ccc([N+](=O)[O-])cc1N`, the AC50 was 13.3 µM (active) in experiment [2] and 50 µM (active) in experiment [4]. Besides, the molecule was classed as inactive in experiment [3], in experiment [5], in experiment [6], in experiment [7], in experiment [1] and in [9].
As for `Cc1ccc(C)c(OCCCC(C)(C)C(=O)O)c1`, the result in experiment [1] was inactive.
The same measure, in the same setting: in the case of `CC=CC(=O)OCC(C)C` it was “inactive”.
Same read-out and setting: in the case of `C=CC(=O)NCOCCCC` it was “inactive”; in that of `CC(C)(C)N`, “inactive”.
On the same count and under the same terms, to `C=CC(=O)NC(C)(C)C` belongs “inactive”; to `COc1cc(O)c(C(=O)c2ccccc2)cc1S(=O)(=O)O`, “inactive”; to `CCC1(C)C(=O)N(Cl)C(=O)N1Cl` (stereo not drawn), “inactive”.
Turning to `COc1nccnc1CC(C)C`, the molecule was called inactive in experiment [1].
As to `CCOC(=O)CC(=O)c1ccccc1`, in experiment [1], the result was inactive.
`Nc1ccc(C(=O)O)cc1`: the molecule was called inactive in experiment [2], in experiment [3], in [4], in experiment [5], in experiment [6] and in experiment [7]. For the same molecule, the outcome in [1], in [8] and in experiment [9] was inactive.
On to `COC(=O)c1ccc(C(=O)OC)c(C(=O)OC)c1`, for which the call in experiment [1] was inactive.
Still for that read-out and setting: to `CC1=CP(=O)(c2ccccc2)CC1` (stereo not drawn) belongs “inactive”; to `Cc1c[nH]c(=O)[nH]c1=O`, “inactive”; to `CC1(C)CC(O)CC(C)(C)N1[O]`, “inactive”.
The same measure, in the same setting: in the case of `CCC(C)c1ccccc1` (stereo not drawn) it was “inactive”; in that of `CCCC=C(C=O)CC`, “inactive”; in that of `CC(C)CCOCc1ccccc1`, “inactive”.
Still for that read-out and setting: to `CCOC(=O)[C@H](O)[C@@H](O)C(=O)OCC` belongs “inactive”.
Consider `O=C(Cl)c1c(Cl)c(Cl)c(C(=O)Cl)c(Cl)c1Cl`, for which the molecule was classed as inactive in experiment [1], in [8] and in experiment [9].
For `C[Si](C)(C)N[Si](C)(C)C`, the outcome in [1], in experiment [8] and in experiment [9] was inactive.
`O=S(=O)(O)c1ccc(Nc2nc(Nc3ccc(C=Cc4ccc(Nc5nc(Nc6ccc(S(=O)(=O)O)cc6)nc(N(CCO)CCO)n5)cc4S(=O)(=O)O)c(S(=O)(=O)O)c3)nc(N(CCO)CCO)n2)cc1`: the outcome in [1], in experiment [8] and in experiment [9] was inactive.
For the molecule `CCCCCCCCCC(C)=O`, the molecule was called inactive in experiment [1], in experiment [8] and in [9].
Consider `C=C(C)C(=O)OCCCCCCCCCCCC`, for which the outcome in experiment [1], in [8] and in experiment [9] was inactive.
As to `CCCCC(=O)O`, the molecule was called inactive in [1], in experiment [8] and in experiment [9].

A word on the AC50: it is the midpoint of the concentration-response curve, whichever way the signal moves.
